# Pf growth 48h: inhibits P. falciparum growth in the first generation, 48 h. 5.9% of 310,000 active. Potency, µM (titrated, usually from 28.7 µM), for the others: top-dose activity change, negative = inhibition, usual class: inhibitors. AID 504832. P. falciparum luciferase growth in erythrocytes, 48 h
#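 Cell-based growth assay: transgenic P. falciparum expressing firefly luciferase, cultured in red cells within RPMI 1640 containing 0.5% w/v Albumax, 24 mM bicarbonate and gentamycin. A drop in luciferase activity indicates inhibition.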
# HCV inhibitor: inhibitors of hepatitis C virus infection | Huh7.5.1 HCVcc-Cre infection, luciferase reporter, 44 h | Potency, µM (doses to about 41.8 µM), for inactives: at the top dose activity change, negative = inhibition, hits mostly inhibitors | 3.4% of 340,000 active | AID 651820
#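 HCVcc-Cre virus at an moi near 0.5 was added right after compound to cells cultured 4 h from seeding (1,000 cells/well). Luciferase activity was determined 44 h later, 15 min after substrate addition at RT.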
# AMA1 RON2 block: inhibitors of Plasmodium falciparum AMA1-RON2 interaction. AlphaScreen AMA1-biotinylated RON2 peptide binding. Potency, µM (series often up to 58.2 µM), without a hit: top-dose activity change, negative = inhibition, hits mostly inhibitors. 0.2% of 360,000 active;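 further: 0% = vehicle wells and -100% = peptide control; nearly all actives have a fitted effect of over 45% in size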
#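 AMA1 (3D7) with his tag at 25 nM final met compounds first, then biotinylated RON2 peptide at 25 nM; detection used donor plus acceptor beads, 10 µg/mL apiece, read by AlphaScreen after 30 min at room temperature.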
# AmpC inh detg: inhibitors of E. coli AmpC beta-lactamase with detergent | Potency, µM (highest dose often 114 µM), for the others: top-dose activity change, negative = inhibition, hits mostly inhibitors | 0.041% of 370,000 active | AID 485294 | AmpC hydrolysis of nitrocefin, absorbance 480 nm, 0.01% Triton | P00811;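 further: 0% = no-compound wells and -100% = no-enzyme wells; nearly all actives have a fitted effect of over 25% in size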
# Target sequence (P00811 whole entry, looked up): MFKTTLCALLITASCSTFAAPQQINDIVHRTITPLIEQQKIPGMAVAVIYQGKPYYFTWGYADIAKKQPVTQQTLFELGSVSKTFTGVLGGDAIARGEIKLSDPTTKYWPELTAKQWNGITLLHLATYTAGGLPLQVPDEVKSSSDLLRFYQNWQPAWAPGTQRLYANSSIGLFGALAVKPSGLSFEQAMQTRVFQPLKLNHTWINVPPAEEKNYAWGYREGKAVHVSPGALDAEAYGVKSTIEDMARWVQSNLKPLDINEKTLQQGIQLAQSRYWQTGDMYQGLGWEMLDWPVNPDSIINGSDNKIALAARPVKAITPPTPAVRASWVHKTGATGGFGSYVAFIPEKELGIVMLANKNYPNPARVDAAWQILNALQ
#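 20 mM phosphate pH 7.0 + 0.01% (detergent screen) or 0.0001% Triton X-100; 5.3 nM AmpC reagent; cpd preinc 15 min RT; nitrocefin (800 uM stock) to start; A480 q20 s × 4 min; Activity was normalised to no-enzyme and no-compound control wells.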
# AmpC no deterg: inhibitors of E. coli AmpC beta-lactamase without detergent; P00811; AmpC nitrocefin hydrolysis, absorbance 480 nm, 0.0001% Triton; Potency, µM (titrated, usually from 57.1 µM), inactives show at the top dose activity change, negative = inhibition, hits mostly inhibitors; 0.52% of 330,000 active;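 further: plate controls were no compound for no effect and no enzyme for full effect; nearly all actives have a fitted effect of over 20% in size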
#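 20 mM phosphate pH 7.0 + 0.01% (detergent screen) or 0.0001% Triton X-100; 5.3 nM AmpC reagent; cpd preinc 15 min RT; nitrocefin (800 uM stock) to start; A480 q20 s × 4 min; Activity was normalised to no-enzyme and no-compound control wells.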
# Pf growth 96h: P. falciparum growth inhibition at 96 hours. P. falciparum luciferase reporter growth, 96 h. Potency, µM (series often up to 28.7 µM), inactives show at the top dose activity change, negative = inhibition, usual class: inhibitors. 6.9% of 320,000 active. AID 504834
#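 Plates of compound plus infected erythrocytes (2% hematocrit, 0.05% parasitemia final) incubate 96 hours, 37 C, 5% CO2. Detection reagent added; reduced luminescence from the parasites' luciferase reporter flags inhibition.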
# Active calls of the source: *; ? = inconclusive; . = no result shown; [ ] = another dose, or the depositor's remark. This is a sample that favours compounds with a hit; in the whole collection about 11% have one here. The call rests on the fitted dose curve; in most records, active means well fitted curve in the direction sought with a large enough effect; inconclusive means small, poorly fitted or top-dose-only effect, or another doubt; inactive means no such curve, though single readings can be large; an effect the other way counts as inactive or inconclusive. Unless noted, on the % scale 0 is the no-effect control and ±100 the full control effect; potency means the concentration at half of the fitted maximal effect.
SMILES,Pf growth 48h,HCV inhibitor,AMA1 RON2 block,AmpC inh detg,AmpC no deterg,Pf growth 96h
CCOc1ccccc1CNC(=O)c1cnn(-c2ccc(C)cc2)c1-n1cccc1,.,.,.,-8%,.,.
COc1ccccc1C/C(N)=N/OC(=O)c1cccc([N+](=O)[O-])c1,12µM*,?,-12%,7%,-20%,?
COc1cc(O)c(C(CCN2CCN(c3ccccc3)CC2)c2ccc3c(c2)OCO3)c(OC)c1 (stereo not drawn),0.83µM*,-13%[8.37 µM],16µM*,2%,-7%,0.33µM*
CCCc1nc2ccccc2n2c(-c3ccc(C)cc3)c3c(=O)n(C)c(=O)n(C)c3c12,.,.,.,19%,.,.
CCn1c(C(=O)N2CCC(C(=O)NCCc3ccc(C)cc3)CC2)cc2sccc21,.,.,.,-11%,.,.
COc1cc(C2NC(=S)NC3=C2CCc2ccccc23)cc(OC)c1OC (stereo not drawn),?,-8%,49%,-20%,-7%,?
COc1ccc(CC(=O)Nc2nc(-c3cc(OC)ccc3OC)cs2)cc1,13%,13µM*,?,8%,-19%,?
CN(C)c1ccc(N2CN=C3SCC(=O)N3C2)cc1,1.5µM*,1%,?,-8%,16%,?
COc1ccccc1C(=O)CN1C(=O)NC2(CCCc3ccccc32)C1=O (stereo not drawn),.,?,16%,.,-32%,.
COc1ccc(CCNC(=O)c2nn(-c3ccc(C)cc3)c(=O)c3c2c2ccccc2n3C)cc1OC,.,.,.,-4%,.,.
COc1ccc(N2CCN(C(=O)CSc3nc(-c4ccc(C(C)C)cc4)no3)CC2)cc1,.,.,.,-4%,.,.
O=C(CSc1ncnc2nc[nH]c12)c1ccccc1,95%,26%,7%,0%,-22%,82%
O=C(CSc1cccc[n+]1[O-])CSc1cccc[n+]1[O-],9.3µM*,-19%,32%,-2%,-8%,0.19µM*
CCCN(CCC)c1nc(C#N)nc(N(CCC)CCC)n1,12µM*,?,8%,2%,-27%,8.3µM*
C=CCN(C(=O)Nc1ccccc1)C1CC(=O)N(c2ccc(OC)cc2)C1=O (stereo not drawn),5%,18%,-7%,-13%,-17%,12µM*
COc1ccc(/C=N/NC(=O)c2sccc2OCc2ccc(F)cc2)cc1OC,?,-16%,-1%,?,-24%,12µM*
O=[N+]([O-])c1ccc(N=Nc2c(Cl)cc(O)cc2Cl)cc1,?,5µM*,?,-5%,-32%,?
CC(=O)Nc1ccc(S(=O)(=O)N2CCC(c3nc4ccc(C)cc4[nH]3)CC2)cc1,?,.,-2%,-17%,-34%,?
Cc1ccc(C)c(C(=O)N2CCC(c3nc4c(nnn4Cc4ccccc4)c(=O)[nH]3)CC2)c1,.,.,.,11%,.,.
CCCCC1CCC(CCCC(C)CCC(=O)O)CC1 (stereo not drawn),.,.,.,-14%,.,.
Cc1c(C(=O)N2CCC(C)CC2)c(S(=O)(=O)NCc2ccc(Br)cc2)c(C)n1C,.,.,.,9%,.,.
Cc1ccsc1/C=N/NC(=S)NCCc1ccccc1,14%,7%,67%,-9%,18µM*,0%
CCOc1ccc(NC(=O)c2cc3c(n(-c4ccc(OC)cc4)c2=O)CC(C)(C)CC3=O)cc1,.,.,.,16%,.,.
O=C(Nc1cccnc1)c1ccc(CN2CCc3ccccc3C2)cc1,-14%,4.5µM*,4%,?,-9%,.
CCOC(=O)c1c(C)n(COCCO)c2ccc(O)cc12,-5%,?,38%,-11%,-20%,.
CCN1CCN(c2ncnc3c2oc2nc(C(C)C)c4c(c23)CCC4)CC1,16%,.,.,-18%,-10%,3.3µM*
CCCOc1ccc(NC(=O)CC2C(=O)N(c3cccc(C)c3)C(=O)N2CCc2ccncc2)cc1 (stereo not drawn),.,.,.,18%,.,.
